In the library only some 4.7% were active in any assay of this set; here they are far more common.
TRHR PAM – qHTS for Small Molecule Agonists and Allosteric Enhancers of Human TRH Receptor: Primary Screen for Enhancers; TRHR cells, fluo-8 calcium fluorescence, EC20 TRH enhancement; 360,000 tested, 0.66% active; enhancement, % at 2 µM; AID 493056, 2011; Thyrotropin-releasing hormone receptor (Homo sapiens), P34981; in the data active means enhancement above about 30%; further: 0% is about no effect
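TRHR-expressing cells loaded with fluo-8 calcium dye were read kinetically (ex 480/em 530) during compound addition, then stimulated with an EC20 of TRH (10 nM final). Enhancement of the Gq-mediated intracellular calcium response was scored.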
D1 ag – Allosteric Agonists of the Human D1 Dopamine Receptor: qHTS. D(1A) dopamine receptor (Homo sapiens), P21728. HEK293 T-REx D1 cells, calcium flux, agonist mode. activation, % at 2 µM. 360,000 tested, 1% active; further: 0% is about no effect
Target sequence (P21728 whole entry, looked up): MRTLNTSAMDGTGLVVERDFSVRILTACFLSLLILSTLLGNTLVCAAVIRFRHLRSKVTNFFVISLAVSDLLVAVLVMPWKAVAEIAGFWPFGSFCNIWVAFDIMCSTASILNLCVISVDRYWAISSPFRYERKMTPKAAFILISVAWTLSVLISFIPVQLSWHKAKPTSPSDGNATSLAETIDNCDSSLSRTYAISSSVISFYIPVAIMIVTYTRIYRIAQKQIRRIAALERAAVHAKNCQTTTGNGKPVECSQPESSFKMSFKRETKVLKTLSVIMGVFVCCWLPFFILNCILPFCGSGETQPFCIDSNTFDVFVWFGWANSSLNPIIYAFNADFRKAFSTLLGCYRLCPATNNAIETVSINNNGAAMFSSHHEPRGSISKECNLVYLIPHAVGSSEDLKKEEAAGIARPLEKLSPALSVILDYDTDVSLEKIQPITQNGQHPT
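Tetracycline-induced HEK293 TREx D1 cells, force-coupled to calcium signalling, were dye-loaded with a no-wash calcium kit. Compound was pin-added after a 10 s baseline. Fluorescence was read kinetically at 1 cycle/s for 180 s, with calcium rises flagged as agonism.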
D1 PAM – Potentiators of Human D1 Dopamine Receptor: qHTS; HEK293 TREx D1 cells, calcium flux, dopamine EC20 potentiation; AID 504651, 2011; potentiation, % at 10 µM; D(1A) dopamine receptor (Homo sapiens), P21728; 360,000 tested, 0.036% active; in the data active means potentiation above about 30%; further: 0% is about no effect
TRHR ag – qHTS for Small Molecule Agonists and Allosteric Enhancers of Human TRH Receptor: Primary Screen for Agonists; Thyrotropin-releasing hormone receptor (Homo sapiens), P34981; TRHR cells, calcium flux fluo-8, FDSS agonist mode; activation, % at 2 µM; 360,000 tested, 0.18% active; further: 0% is about no effect
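In this calcium-flux screen, cells bearing human TRHR are dye-loaded with fluo-8, baselined for 10 cycles, then exposed to library compounds; positive kinetic calcium responses during the agonist phase mark hits, with TRH as control.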
D1 antagonist – Antagonist of Human D 1 Dopamine Receptor: qHTS. D(1A) dopamine receptor (Homo sapiens), P21728. HEK293 TREx D1 cells, calcium flux, dopamine EC80; stronger effect = lower value. activity change, negative = inhibition, % at 10 µM. 360,000 tested, 3.2% active; in the data active means activity change below about -30%; further: on the % scale 0 is the no-effect control and ±100 the full control effect
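Allosteric or orthosteric antagonism assessed as attenuation of the calcium response to EC80 dopamine, added 180 s after compound, in induced HEK293 Trex D1 cells loaded with no-wash calcium dye.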
Active calls of the source: *; . = no result given. Unless noted, no stated cut-off is given here; in the data, active means activation above about 30%; inactive means the rest.

SMILES	TRHR PAM	D1 ag	D1 PAM	TRHR ag	D1 antagonist
CSc1cccc(NC(=S)N(CCC(C)C)C(C)c2ccncc2)c1 (stereo unspecified)	1	6	-5	-1	-34*
O=C(CCC(=O)OCC(F)(F)C(F)F)Nc1ccc(F)cc1F	5	3	-4	0	-60*
COc1ccc(NC(=O)CSc2nnc(-c3nonc3NC(C)=O)n2-c2ccccc2)cc1	1	-2	1	0	-46*
CC1CCN(CCOc2cc(Cl)ccc2Cl)CC1	24	4	-4	-1	-59*
OCCCNc1nc(-c2ccc(Cl)cc2)nnc1-c1ccc(Br)cc1	21	3	-12	0	-40*
COc1ccc(CCNC(=S)Nc2cccc(C)c2)cc1	-6	-1	-6	-1	1
COc1cccc(OCc2cc(C(=O)N(C)Cc3nc4ccccc4[nH]3)no2)c1	-7	3	5	0	6
Fc1ccc(-c2cc(C(F)(F)F)nc(NCc3ccccc3)n2)cc1	-3	36*	1	-1	-3
Cc1ccc2nc(CCc3nc4ccc(C)cc4o3)oc2c1	-1	6	-1	0	4
Cc1ccc(-n2nc3c(=S)[nH]nc(C)c3c2C)cc1	2	2	1	1	-1
Cc1ccc2nc(Cc3ccc(N)cc3)oc2c1	2	1	-12	0	-31*
COc1ccc(NC(=O)CN2CCC(n3c(C)nc4cc(F)ccc43)CC2)c(OC)c1	10	2	-5	2	14
COc1ccc(OCC(=O)Nc2nc3ccc(NC(C)=O)cc3s2)cc1	4	0	3	0	7
CCN(CC(=O)Nc1cc(OC)ccc1OC)Cc1nc2ccccc2c(=O)[nH]1	5	1	-3	0	-39*
O=C(CCCOc1ccccc1)Nc1nncs1	-2	3	-3	-1	-35*
O=C(N/N=C/c1ccc(Cl)cc1Cl)c1ccncc1	6	2	-2	-2	2
COc1ccc(-c2cc(C(=O)OC3CCOC3=O)c3ccccc3n2)cc1 (stereo unspecified)	0	2	-5	1	-32*
Cc1cc(C)n(S(=O)(=O)c2cc(C)c(C)cc2C)n1	6	1	-12	-2	-31*
CC1=C(C(=O)N2CCN(c3ccc(Cl)cc3)CC2)C2(CCC(C)CC2)OC1=O (stereo unspecified)	50*	2	6	-1	6
CN(CC(=O)Nc1cccc(F)c1)C(=O)c1cccc(S(=O)(=O)N2CCN(c3ccccc3)CC2)c1	-3	3	-3	0	-5
Cc1cc(F)c(F)c(C(=O)N2CCCCC2C)c1Cl (stereo unspecified)	-4	2	1	0	-31*
O=C(CCCn1c(SCC(=O)Nc2ccccc2Cl)nc2ccccc2c1=O)NCC1CCCO1 (stereo unspecified)	-9	5	5	0	-33*
O=C(NCc1cccs1)C1CCN(C(=O)N2CCOc3ccc(Cl)cc32)CC1	-7	7	4	0	5
O=C(NN=C1CCN(Cc2ccccc2)CC1)c1ccccc1O	4	0	-2	1	-31*
O=C(O)c1ccc2c(c1)C(=O)N([C@@H](Cc1ccc(O)cc1)C(=O)O)C2=O	4	2	-3	0	27
COc1ccc(C(=O)Nc2nc(C)cc(C)n2)cc1	0	2	-2	1	3
CC(C)N(Cc1nc2ccccc2[nH]1)C(C)C	-5	0	-2	0	-34*
CCOC(=O)N/N=C\c1sccc1C	-4	2	-3	0	-42*
Cc1ccc(C(=O)NCC(c2cccs2)S(=O)(=O)c2ccccc2)cc1C (stereo unspecified)	4	24	-3	-1	.
CC1(c2ccc(OC(F)F)cc2)NC(=O)N(CC(=O)Nc2cccc(F)c2)C1=O (stereo unspecified)	1	60*	-6	12	-61*
